Measured values: PubChem BioAssay (NCI)
About 83,000 compounds went through this panel and 20% of them were active in at least one assay; those are over-represented in the sample as a whole.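 The endpoint reported here, percent growth, reads 100 for growth as untreated, 0 for no net growth and -100 for all cells dead.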 The source made the active and inactive calls. Rule for the calls: active = growth percent below 10; inactive = the rest.

Assays:
Assay in all cases: NCI-60 one-dose screen, 48 h (100 = growth as untreated, 0 = no growth, -100 = all killed)
Conditions in all cases: 10 µM unless noted
HCT-15 colon = system: HCT-15 colon
HT29 colon = system: HT29 colon
SNB-75 CNS = system: SNB-75 CNS
SNB-19 CNS = system: SNB-19 CNS
U251 CNS = system: U251 CNS
PC-3 prostate = system: PC-3 prostate
SK-MEL-5 melanoma = system: SK-MEL-5 melanoma
UACC-62 melanoma = system: UACC-62 melanoma
LOX IMVI melanoma = system: LOX IMVI melanoma
SK-MEL-28 melanoma = system: SK-MEL-28 melanoma

Measured: growth

O=C1NC(=O)C(=Cc2ccc(OCCCCC3CCCCC3)c(Cl)c2)C(=O)N1
inactive: HCT-15 colon 98.5% | HT29 colon 92.3% | SNB-75 CNS 96.2% | SNB-19 CNS 100% | U251 CNS 81.7% | PC-3 prostate 88.4% | SK-MEL-5 melanoma 98.3% | UACC-62 melanoma 98.3% | LOX IMVI melanoma 56.1% | SK-MEL-28 melanoma 111%

CN1C(=O)C(=Cc2cn(Cc3ccccc3)c3ccccc23)C(=O)N(C)C1=O
inactive: HCT-15 colon 93% | HT29 colon 89.5% | SNB-75 CNS 60.1% | SNB-19 CNS 90% | U251 CNS 82.8% | PC-3 prostate 84.8% | SK-MEL-5 melanoma 63.4% | UACC-62 melanoma 34% | LOX IMVI melanoma 82.6% | SK-MEL-28 melanoma 99.3%

CC[C@H](C)[C@H](NC(=O)[C@H]1CCCCN1C)C(=O)N(C)[C@H](C[C@@H](OC(C)=O)c1cccc(C(=O)N[C@@H](Cc2ccccc2)C[C@H](C)C(=O)O)n1)C(C)C
active: HCT-15 colon 9.38% | HT29 colon -13.2% | SNB-75 CNS 8.07% | SK-MEL-5 melanoma -24.5%
inactive: SNB-19 CNS 26.9% | U251 CNS 13.6% | PC-3 prostate 25.4% | UACC-62 melanoma 40.4% | LOX IMVI melanoma 15.3% | SK-MEL-28 melanoma 69.3%

CC(=O)OC[C@]1(C)C=C2C(=O)[C@](C)(O)C3(CC3)C(C)=C2[C@H]1O
active: HCT-15 colon -8.75% | HT29 colon -12% | SNB-75 CNS -91.5% | SNB-19 CNS -16.5% | U251 CNS 1.39% | PC-3 prostate -15.6% | SK-MEL-5 melanoma -62% | UACC-62 melanoma -84.4% | LOX IMVI melanoma -30.3% | SK-MEL-28 melanoma -56%

CCOC(=O)[C@@H](C)C[C@H](Cc1ccccc1)NC(=O)c1csc([C@@H](C[C@H](C(C)C)N(C)C(=O)[C@@H](NC(=O)[C@H]2CCCCN2C)C(C)(C)C)OC(C)=O)n1
inactive: SNB-75 CNS 11.9% | SNB-19 CNS 24% | U251 CNS 14.7% | PC-3 prostate 21.1% | UACC-62 melanoma 27% | LOX IMVI melanoma 10.1% | SK-MEL-28 melanoma 51.2%
active: HCT-15 colon 7.37% | HT29 colon 0.339% | SK-MEL-5 melanoma -46.2%

CCOC(=O)[C@@H](C)C[C@H](Cc1ccccc1)NC(=O)c1csc([C@@H](C[C@H](C(C)C)N(C)C(=O)CNC(=O)[C@H]2CCCCN2C)OC(C)=O)n1
inactive: HCT-15 colon 12.8% | SNB-19 CNS 17.4% | U251 CNS 18.7% | PC-3 prostate 22.7% | SK-MEL-5 melanoma 13.5% | UACC-62 melanoma 29.8% | LOX IMVI melanoma 34.3% | SK-MEL-28 melanoma 57.1%
active: HT29 colon 4.5% | SNB-75 CNS -13.4%

NC1CC2CCCCC2CC1(O)c1ccccc1 (configuration not stated)
inactive: HCT-15 colon 102% | HT29 colon 102% | SNB-75 CNS 80.9% | SNB-19 CNS 103% | U251 CNS 96.4% | PC-3 prostate 92.8% | SK-MEL-5 melanoma 102% | UACC-62 melanoma 105% | LOX IMVI melanoma 91.9% | SK-MEL-28 melanoma 111%

ClC1=C(Cl)C(Cl)(C2(Cl)C(Cl)=C(Cl)C(Cl)=C2Cl)C(Cl)=C1Cl
inactive: SNB-75 CNS 62% | SNB-19 CNS 10.5%
active: HCT-15 colon -41.9% | HT29 colon -64.2% | U251 CNS -11.3% | PC-3 prostate -8.81% | SK-MEL-5 melanoma -21.8% | UACC-62 melanoma -18.6% | LOX IMVI melanoma -85.5% | SK-MEL-28 melanoma -18.1%

C[CH2][Sn]([Cl])([Cl])[CH2]C.Oc1ccccc1C=NCCN=Cc1ccccc1O
inactive: HCT-15 colon 104% | HT29 colon 108% | SNB-75 CNS 121% | SNB-19 CNS 106% | U251 CNS 93.5% | PC-3 prostate 89.8% | SK-MEL-5 melanoma 99.5% | UACC-62 melanoma 93.8% | LOX IMVI melanoma 72.2% | SK-MEL-28 melanoma 124%

COc1ccc(C(=O)c2cc(OC)c(OC)c(OC)c2)cc1OC(C)=O
inactive: HCT-15 colon 12.7% | HT29 colon 18.8% | SNB-75 CNS 40.4% | SNB-19 CNS 28.3% | PC-3 prostate 14.1% | UACC-62 melanoma 38.9% | LOX IMVI melanoma 19.7% | SK-MEL-28 melanoma 56.6%
active: U251 CNS 6.47% | SK-MEL-5 melanoma -35.1%

CC(=O)OCC1O[C@@H]([S-])C(OC(C)=O)[C@H](OC(C)=O)[C@@H]1OC(C)=O.[Au+].c1ccc(CN2[CH-]N(Cc3ccccc3)C(c3ccccc3)=C2c2ccccc2)cc1
inactive: HT29 colon 50.3% | SNB-75 CNS 40.8% | SNB-19 CNS 36.8% | PC-3 prostate 39.4% | SK-MEL-5 melanoma 48.5%
active: HCT-15 colon -63% | U251 CNS -59.3% | UACC-62 melanoma 8.41% | LOX IMVI melanoma -65.7% | SK-MEL-28 melanoma -56.8%

CCCCCCCCOC(=O)CCN1CC1
inactive: HCT-15 colon 101% | HT29 colon 111% | SNB-75 CNS 110% | SNB-19 CNS 112% | U251 CNS 95.6% | PC-3 prostate 104% | SK-MEL-5 melanoma 105% | UACC-62 melanoma 109% | LOX IMVI melanoma 96.9% | SK-MEL-28 melanoma 113%

COc1cc2c(cc1OCCCn1c(-c3ccccn3)nc3ccccc31)N=C[C@@H]1CCCN1C2=O
inactive: SNB-75 CNS 23.3% | SNB-19 CNS 27.2% | PC-3 prostate 12.8%
active: HCT-15 colon -22.7% | HT29 colon -26.7% | U251 CNS -44% | SK-MEL-5 melanoma -69.7% | UACC-62 melanoma -75.9% | LOX IMVI melanoma -7.37% | SK-MEL-28 melanoma 5.44%

Nc1ccc2c(c1)oc1ccccc12
inactive: HCT-15 colon 112% | HT29 colon 92.2% | SNB-75 CNS 81.1% | SNB-19 CNS 110% | U251 CNS 94.4% | PC-3 prostate 82.6% | SK-MEL-5 melanoma 104% | UACC-62 melanoma 94.9% | LOX IMVI melanoma 109% | SK-MEL-28 melanoma 104%

CC[C@H](C)[C@H](NC(=O)N[C@@H](C)c1ccccc1)C(=O)N(C)[C@H](C[C@@H](OC(C)=O)c1nc(C(=O)N[C@@H](Cc2ccccc2)C[C@H](C)C(=O)OC)cs1)C(C)C
active: HT29 colon -24.4% | SNB-75 CNS -0.0971% | SK-MEL-5 melanoma -33.7%
inactive: HCT-15 colon 12.3% | SNB-19 CNS 56.7% | U251 CNS 13.1% | PC-3 prostate 22.6% | UACC-62 melanoma 11.4% | LOX IMVI melanoma 18% | SK-MEL-28 melanoma 44.6%

CCCCNC(c1ccc(Cl)cc1)C(O)c1ccc(Cl)cc1 (configuration not stated)
inactive: HCT-15 colon 32.7% | SNB-75 CNS 61.9% | SNB-19 CNS 54.6% | PC-3 prostate 42.2% | SK-MEL-5 melanoma 32.7% | UACC-62 melanoma 19.2% | SK-MEL-28 melanoma 45.6%
active: HT29 colon 4.8% | U251 CNS 6.63% | LOX IMVI melanoma -75.6%

C#Cc1ccc2c(c1)C(c1ccccc1F)=NCC(=O)N2C
inactive: HCT-15 colon 28% | HT29 colon 15.7% | SNB-75 CNS 51.7% | SNB-19 CNS 49% | U251 CNS 39.7% | PC-3 prostate 55.8% | SK-MEL-5 melanoma 29.9% | UACC-62 melanoma 31.3% | LOX IMVI melanoma 47.5% | SK-MEL-28 melanoma 63.8%

COC1OC(CO)C(O)C(O)[CH]1[Hg][O]C(C)=O (configuration not stated)
inactive: HCT-15 colon 87.1% | HT29 colon 79.8% | SNB-75 CNS 77.3% | SNB-19 CNS 94.4% | U251 CNS 67.7% | PC-3 prostate 87.9% | SK-MEL-5 melanoma 86.2% | UACC-62 melanoma 85.9% | LOX IMVI melanoma 82.3% | SK-MEL-28 melanoma 97.5%

ClCCN(CCCl)c1ccc(/C=N\N=C\c2ccc(N(CCCl)CCCl)cc2)cc1
inactive: HCT-15 colon 37.3% | HT29 colon 39.3% | SNB-75 CNS 72.1% | SNB-19 CNS 69.2% | U251 CNS 47.4% | PC-3 prostate 34.3% | SK-MEL-5 melanoma 49.7% | UACC-62 melanoma 24.5% | LOX IMVI melanoma 10.7% | SK-MEL-28 melanoma 61.3%

Cc1sc2c(c1C)C(c1ccc(Cl)cc1)=N[C@@H](CC(=O)OC(C)(C)C)c1nnc(C)n1-2
inactive: HCT-15 colon 12.9% | HT29 colon 18% | SNB-75 CNS 18.6% | SNB-19 CNS 45.4% | U251 CNS 52.4% | PC-3 prostate 53.3% | SK-MEL-5 melanoma 21.1% | UACC-62 melanoma 26.9% | SK-MEL-28 melanoma 38.4%
active: LOX IMVI melanoma 7.81%

CN1CCCCC1C(C)(O)c1ccccc1 (configuration not stated)
inactive: HCT-15 colon 100% | HT29 colon 93.4% | SNB-75 CNS 93% | SNB-19 CNS 107% | U251 CNS 101% | PC-3 prostate 82.1% | SK-MEL-5 melanoma 104% | UACC-62 melanoma 104% | LOX IMVI melanoma 99% | SK-MEL-28 melanoma 105%

CC(=O)O[C@H](C[C@H](C(C)C)N(C)C(=O)[C@@H](NC(=O)[C@H]1CCCCN1C)C(C)C)c1nc(C(=O)N[C@@H](Cc2ccccc2)C[C@H](C)C(=O)O)c(CCOCc2ccccc2)s1
inactive: SNB-19 CNS 16% | U251 CNS 11.5% | PC-3 prostate 21.9% | UACC-62 melanoma 27.1% | SK-MEL-28 melanoma 42%
active: HCT-15 colon 6.72% | HT29 colon -4.51% | SNB-75 CNS 0.84% | SK-MEL-5 melanoma -40.5%

O=C(O)C(Cl)(Cl)C(F)(F)F
inactive: HCT-15 colon 104% | HT29 colon 103% | SNB-75 CNS 97.7% | SNB-19 CNS 105% | U251 CNS 108% | PC-3 prostate 102% | SK-MEL-5 melanoma 103% | UACC-62 melanoma 105% | SK-MEL-28 melanoma 110%

COC(=O)[C@@H](C[C@H](Cc1ccccc1)NC(=O)c1csc([C@@H](C[C@H](C(C)C)N(C)C(=O)[C@@H](NC(=O)[C@H]2CCCCN2C)C(C)C)OC(C)=O)n1)NC(=O)OCc1ccccc1
inactive: SNB-75 CNS 25.6% [9.5 µM] | SNB-19 CNS 25.4% [9.5 µM] | PC-3 prostate 32.2% [9.5 µM] | UACC-62 melanoma 27.1% [9.5 µM]
active: HCT-15 colon 9.05% [9.5 µM] | HT29 colon -19.6% [9.5 µM] | U251 CNS 6.82% [9.5 µM] | SK-MEL-5 melanoma -3.63% [9.5 µM] | SK-MEL-28 melanoma -52.6% [9.5 µM]
